Only some compounds are listed: those with a hit (about 2.2% of all), similar ones and a draw of the others.
A549 tox – Nrf2 qHTS screen for inhibitors: counterscreen for cytotoxicity; A549 ARE-Fluc cells, CellTiter-Fluor viability, 18-24 h; Potency, µM (doses to about 46 µM), for inactives: top-dose activity change, negative = cytotoxicity, most hits filed as inhibitors; hit rate 0.16% among 390,000; AID 504648, 2011; further: on the % scale 0 is the no-effect control and ±100 the full control effect
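A549 ARE-Fluc cells in 5% FBS OPTI-MEM, 5000 cells/well, rested 2 h then exposed to compounds in concentration-response for 18-24 h at 37 °C. Viability by CellTiter-Fluor fluorescence (Ex 405/Em 525) after 30 min; luciferase luminescence (BugLite, 15 min, RT) read afterwards.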
Pin1 inh – qHTS Assay to Find Inhibitors of Pin1 | Peptidyl-prolyl cis-trans isomerase NIMA-interacting 1 (Homo sapiens), Q13526 | Pin1 FP peptide displacement, HiFluor488, 10 min | Potency, µM (highest dose often 115 µM), for inactives: at the top dose activity, negative = inhibition, hits mostly inhibitors | hit rate 0.009% among 390,000 | AID 504891, 2011; active means well fitted inhibition curve with a large enough effect in the polarisation, with a control signal flat, not every such curve was filed as active; inconclusive means small, poorly fitted or top-dose-only effect, or effect the other way, or a change in a side signal; inactive means no such curve, though single readings can be large or run the other way; the % refers to the polarisation; further: on the % scale 0 is the no-effect control and ±100 the full control effect
Target sequence (Q13526 whole entry, looked up): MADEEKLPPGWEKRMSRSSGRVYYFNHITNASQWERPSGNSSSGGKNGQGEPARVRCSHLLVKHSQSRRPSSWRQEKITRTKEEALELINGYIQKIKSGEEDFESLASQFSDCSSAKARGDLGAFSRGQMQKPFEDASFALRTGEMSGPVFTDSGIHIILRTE
Nrf2 activator – qHTS of Nrf2 Activators; AREc32 ARE-luciferase reporter (MCF7-derived line), luminescence, 24 h; AID 624171, 2012; hit rate 0.31% among 410,000; Potency, µM (doses to about 46.1 µM), without a hit: at the highest dose activation, hits mostly activators; further: % of control where 0% means no effect; nearly all actives have a fitted effect of over 65% in size
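Nrf2 activation is followed as ARE-luciferase induction in the AREc32 line after one day of compound treatment; luminescence is read with Steady-Glo.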
Nrf2 inh – Nrf2 qHTS screen for inhibitors | hit rate 2.1% among 360,000 | Potency, µM (series often up to 46 µM), for the others: at the top dose activity change, negative = inhibition, most hits filed as inhibitors | A549 ARE-Fluc reporter, luciferase luminescence, 18-24 h; further: on the % scale 0 is the no-effect control and ±100 the full control effect; nearly all actives have a fitted effect of over 60% in size
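A549 ARE_Fluc cells, 5000/well, 5% FBS OPTI-MEM; compounds in dose-response, 18-24 h at 37 °C/5% CO2; CellTiter-Fluor viability read (Ex 405/Em 525), then BugLite luciferase luminescence = Nrf2 activity.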
* = called active by the depositor; u = inconclusive; x = not tested or not shown; [ ] = dose if it differs, or a comment. Unless noted, the call rests on the fitted dose curve; in most records, active means well fitted curve in the direction sought with a large enough effect; inconclusive means small, poorly fitted or top-dose-only effect, or another doubt; inactive means no such curve, though single readings can be large; an effect the other way counts as inactive or inconclusive. Potency means the concentration at half of the fitted maximal effect.

SMILES | A549 tox | Pin1 inh | Nrf2 activator | Nrf2 inh
O=C(NC(=S)Nc1cccc2cccnc12)c1cccs1 | -3% | 0% | 8.9µM* | 6%
O=C(NCCc1ccc(Cl)cc1)c1ccc(CS(=O)Cc2ccc(Cl)cc2)o1 (stereo not drawn) | u | 1% | 2% | 26µM*
CC(=O)OCON[N+]([O-])=NC(C)C | -11% | -2% | x | 15%
COc1ccc(C(=O)Nc2nc3ccccc3[nH]2)cc1OC | 1% | -5% | 1% | x
O=C(O)c1ccccc1Nc1cc(Cl)c2nonc2c1[N+](=O)[O-] | u | -10% | 3% | 5%
C=CC[C@@H](CC(=O)N(CCO)Cc1ccccc1)C(=O)N[C@@H](COC(=O)[C@H](CC=C)CC(=O)OC(C)(C)C)Cc1c[nH]c2ccccc12 | u | u | -5% | 23µM*
C=CCOC(=O)C1=C(C)NC(SCC(N)=O)=C(C#N)C1c1ccc(C)cc1 (stereo not drawn) | -1% | -3% | 0% | 13%
C=CC(=O)N1C/C(=C/c2ccc(Cl)cc2)C(=O)/C(=C\c2ccc(Cl)cc2)C1 | 23µM* | -2% | -3% | u
COC(=O)c1c(NC(=O)/C=C/C(=O)O)sc(C)c1-c1ccc(C)c(C)c1 | -2% | -3% | 18µM* | -6%
Cc1oc2ccc(O)c(CN3CCOCC3)c2c1C(=O)Nc1ccc(C(C)C)cc1 | -13% | 3% | 14% | 16%
O=C(c1ccc(Oc2ccc([N+](=O)[O-])cc2)cc1)N1CCCCCC1 | -10% | -2% | 0%[9.22 µM] | 5.8µM*
O=C(NCCc1nc2ccccc2[nH]1)c1cccc(Br)c1 | 3% | 0% | 0% | 26µM*
COc1ccc(CN(Cc2ccccc2)C(C)=O)cc1COc1ccc(NC(C)=O)cc1 | -7% | -4% | x | -24%
COc1cccc2c1C(=O)c1c(O)c3c(c(O)c1C2=O)C[C@@](O)(C(=O)CO)C[C@@H]3OC1CC(N)C(O)C(C)O1 (stereo partly drawn) | 8.2µM* | u | -2% | 5.8µM*
CC(C)OC(=O)c1c(NC(=O)c2cc3nc(-c4ccccc4)cc(C(F)(F)F)n3n2)sc2c1CCCC2 | 2% | -12% | 0% | x
C/C(=N\NC(N)=S)c1ccc(Cl)s1 | 1% | -2% | 6% | u
COCCn1c(C)cc(C(=O)COC(=O)c2[nH]c(C)c(C(C)=O)c2C)c1C | -14% | -2% | 2% | 23µM*
Cn1nc(CC(=O)N2CCN(c3ccccc3)CC2)c2ccccc2c1=O | -12% | -8% | -1% | -21%
Cc1ccc(CNC(=O)c2nn(-c3ccc(Cl)cc3)nc2CO)cc1 | -11% | 0% | 3% | u
Nc1nc(-c2ccccc2)c(N=Nc2cccc3ccccc23)s1 | 16µM* | 4% | 24% | -8%
COC(=O)[C@H](C)[C@H](CC(C)C)NC(=O)[C@H](C)[C@H](CC(C)C)NC(=O)c1ccccn1 | -2% | -2% | x | 15%
O=C(CCNc1cc(Cl)cc(Cl)c1)c1cccs1 | 7% | -3% | 6.3µM* | 9%
CC(/C=C/c1ccccc1)=N\Nc1nc2c(c(=O)[nH]c(=O)n2C)n1CCO | 3% | 4% | 28% | -12%
COC(=O)c1sc(-c2ccc(Cl)cc2)cc1NC(=O)/C=C/C(=O)O | -15% | u | 8.9µM* | u
COc1ccc(N2CCN(C(CNC(=O)c3ccc(C)cc3)c3ccc4c(c3)OCO4)CC2)cc1 (stereo not drawn) | -17% | -4% | 0% | x
SMILES | A549 tox | Pin1 inh | Nrf2 activator | Nrf2 inh
N/C(=N\OC(=O)c1cccs1)c1cccc(Br)c1 | -1% | -13% | 11µM* | u
C=CC(=O)N1C/C(=C/c2ccccc2)C(=O)/C(=C\c2ccccc2)C1 | u | 7% | u | u
Cn1c(/C(C#N)=C(\O)c2cc(Cl)sc2Cl)nc2ccccc21 | 3% | 3% | 1.4µM* | 2%
Cc1nc2ccccc2c2oc(C(=O)NCCCN3CCCC(C)C3)cc12 (stereo not drawn) | 21µM* | -9% | 8% | u
O=[N+]([O-])c1cccc(S(=O)(=O)N2CCN(c3nc(-c4cccs4)nc4ccccc34)CC2)c1 | 0% | 0% | x | 0%
CCO[C@H]1OC(C(=O)N2CCN(Cc3ccccc3)CC2)=C[C@@H](c2ccccc2)[C@@H]1CCCO | -2% | 1% | 0% | 14%
COC(=O)c1nc(NC(=O)c2ccccc2Cl)n[nH]1 | -2% | 9% | -1% | 26µM*
CCn1ccc2cc(S(=O)(=O)N3CCC(C(=O)NCc4ccc(OC)cc4)CC3)ccc21 | 7% | 12% | 4% | x
O=C(CCCN1C(=O)/C(=C/c2cccc(Br)c2)SC1=S)Nc1cccnc1 | u | 8% | u | u
CC(Cl)OC(=O)Nc1cccc2cccnc12 (stereo not drawn) | -3% | 1% | x | 0%
COC(=O)c1c(NC(=O)/C=C/C(=O)O)sc(C)c1-c1ccc(C(C)C)cc1 | 2% | u | 10µM* | u
CCCCCn1nc(C(=O)OCC(=O)c2c(N)n(C)c(=O)n(C)c2=O)c2ccccc2c1=O | -7% | 6% | 0% | -24%
Cc1cc(NC(=O)c2ccc(Cn3nc(C)c(Br)c3C)o2)no1 | 5% | -11% | 3% | 9%
Cc1ccccc1C(=O)N1CCN(c2ccc(NC(=O)c3cccc(OC(C)C)c3)cc2)CC1 | -1% | -1% | 0% | 0%
N#C/C(=C/c1ccc(Sc2nc3ccccc3[nH]2)o1)c1ccccc1F | u | 6% | 16% | u
CN(C)NC1=CC(=[N+]2CCCC2)CC(C)(C)C1 | 3% | 4% | 0% | -14%
Cn1c(N)c(C(=O)COC(=O)c2nc(Cl)ccc2Cl)c(=O)n(C)c1=O | 1% | -3% | 2.2µM* | 6%
C=CCOC(/C=C/c1ccccc1)C[Si](C)(C)C (stereo not drawn) | 2% | -6% | x | 3%
O=C1CC(c2nc3ccccc3n2Cc2c(F)cccc2Cl)CN1c1cccc(C(F)(F)F)c1 (stereo not drawn) | -12% | 2% | -1% | -25%
CCCCOc1ccc(S(=O)(=O)n2c(C)nc3ccccc32)cc1 | -18% | 5% | 0% | 7.3µM*
O=C(NC1CCCC1)c1sc(=S)n2c1[nH]c(=O)c1ccccc12 | u | u | 2% | 16µM*
CCN(c1ccc(NC(=O)c2ccc(N3CCCC3=O)cc2)cc1)C(C)C | -21% | 5% | -1% | 9.2µM*
COc1ccc(NC(=O)CCS(=O)(=O)c2ccc3c(c2)n(C)c(=O)c(=O)n3C)cc1Cl | -6% | 0% | -1% | 17%
COc1ccc(C(CCN2CCOCC2)c2c(OC)cc(OC)c3ccc(=O)oc23)cc1 (stereo not drawn) | 15µM* | -1% | 4% | -4%
COc1cc2oc3ccccc3c(=O)c2cc1OC | -1% | 7% | 10µM* | 7%
O=C(Cn1c(COc2ccccc2)nc2ccccc21)Nc1cc(Cl)ccc1Cl | u | 2% | -1% | 18µM*
CCCc1c(C(=O)N/N=C/c2cccs2)nnn1-c1nonc1N | 0% | 2% | 8.9µM* | 15%
